Measurements: PubChem BioAssay AID2284424 (EPA ToxCast)
The source made the active and inactive calls. The calls were made as follows: active = hit-call score of the fitted dose curve at least 0.9, where 1 is the maximum; inactive = score below 0.9.

The compounds below were run on SRY-box transcription factor 2 (SOX2) Protein Expression, SOX2 (gene 6657) (assay: CCTE_Deisenroth_DEVTOX-GLR_Ecto_SOX2: CCTE's DevTox GLR-Ecto Assay Evaluation of SRY-box transcription factor 2 (SOX2) Protein Expression, Deisenroth Lab).
Method: CCTE_Deisenroth_DEVTOX-GLR_Ecto assay is a cell-based, multiplex-readout assay that uses RUES2-GLR, a human pluripotent cell line, with measurements taken at 48 hours after chemical dosing in a 384-well microplateCCTE_Deisenroth_DEVTOX-GLR_Ecto_SOX2 is 1 of 4 assay components calculated from the CCTE_Deisenroth_DEVTOX-GLR_Ecto assay and it measures an the percentage of cells in an ectoderm state. Using a type of inducible fluorescent protein reporter, gain-of-signal activity can be used to understand changes in gene expression with fluorescent microscopy. The percentage of SOX2+ cells are determined by calculating the number of SOX2+ cells divided by the cell count. To generalize the intended target to other relatable targets, this assay component is annotated to the transcription factor intended target family, where the subfamily is SRY-related HMG-box.Data from the assay component CCTE_Deisenroth_DEVTOX-GLR_Ecto_SOX2 was analyzed as 1 assay endpoint. The endpoint is the percent change in SOX2+ cell population relative to the 0.2% DMSO control in the CCTE_Deisenroth_DEVTOX-GLR_Ecto assay. Furthermore, this assay endpoint can be referred to as a primary readout, because this assay has produced multiple assay endpoints where this one serves as a measure of ectoderm differentiation.
All assay protocols are aligned to the DevTox GLR-Endo assay workflow. Cells are seeded into 384-well microplates for 24 hours prior to initiating differentiation in defined media for a total duration of 48 hours. A total of two chemical exposures are administered in 24-hour intervals during the 48-hour differentiation period. At the assay termination point, cells are fixed and stained with a fluorescent dye demarcating the nucleus. High-content imaging is used to acquire brightfield and fluorescent channel images across 5 fields per well. Cell identification and mean biomarker fluorescence intensities are calculated with image analysis software to determine the total cell counts for viability assessment and the biomarker expression frequency for each lineage-dependent assay. A typical experimental design tests a 10-point concentration series (1 nM - 200 uM) for 28 compounds in single technical replicate. Assay plate controls include non-differentiated pluripotent cells (baseline control), lineage-specific differentiated cells (differentiation control), and DMSO solvent exposed differentiated cells (solvent control). Experiments typically comprise a minimum of four experimental replicates (n=4).

| SMILES | outcome | AC50 |
| --- | --- | --- |
| CC(C)(c1ccc(O)cc1)c1ccc(O)cc1 | inactive |  |
| O=C1NC(=O)C(c2ccccc2)(c2ccccc2)N1 | inactive |  |
| Nc1nc2ncc(CNc3ccc(C(=O)N[C@@H](CCC(=O)O)C(=O)O)cc3)nc2c(=O)[nH]1 | inactive |  |
| O=C1CCC(N2C(=O)c3ccccc3C2=O)C(=O)N1 (stereo unspecified) | inactive |  |
| Nc1cccc2c1C(=O)N(C1CCC(=O)NC1=O)C2=O (stereo unspecified) | inactive |  |
| CC1=C(/C=C/C(C)=C/C=C/C(C)=C\C(=O)O)C(C)(C)CCC1 |  | 5.86 µM (active) |
| CC(=O)Nc1ccc(O)cc1 | inactive |  |
| CS(=O)(=O)OCCCCOS(C)(=O)=O |  | 21 µM (active) |
| O=C1NS(=O)(=O)c2ccccc21 | inactive |  |
| CC/C(=C(/CC)c1ccc(O)cc1)c1ccc(O)cc1 | inactive |  |
| O=c1[nH]cc(F)c(=O)[nH]1 |  | 9.11 µM (active) |
| CCCC(CCC)C(=O)O | inactive |  |
| CC1=C(/C=C/C(C)=C/C=C/C(C)=C/C(=O)O)C(C)(C)CCC1 |  | 0.471 µM (active) |
| CC1(C)S[C@@H]2[C@H](NC(=O)Cc3ccccc3)C(=O)N2[C@H]1C(=O)O | inactive |  |
| CCN(CC)CCNC(=O)c1c(C)[nH]c(/C=C2\C(=O)Nc3ccc(F)cc32)c1C | inactive |  |
| CN(Cc1cnc2nc(N)nc(N)c2n1)c1ccc(C(=O)N[C@@H](CCC(=O)O)C(=O)O)cc1 |  | 0.106 µM (active) |
